From PubChem BioAssay

experiment: small-molecule microarray binders of probe aEGFR, primary screen, biochemical, biotinylated probe, 635/667 nm fluorescence (AID 1097); conditions: higher = more signal;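 further: probe is a biotinylated anti-EGFR antibody binding compounds printed on slides; score combines fluorescence near 667 nm and signal to noise of each spot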

Row | SMILES | composite z-score
1 | COc1ccc([Si](C)(C)[C@H]2[C@H](CC(=O)N3CCC[C@H]3CO)O[C@@]3(C(=O)N(Cc4cccc(N5C(=O)COc6ccccc65)c4)c4ccccc43)[C@@H]2C)cc1 | -0.142
2 | CC(=O)OC[C@H]1O[C@H](C#CCCCc2ccccc2)C=C[C@@H]1OC(C)=O | -0.0703
3 | CC(C)[C@H](NC(=O)OC(C)(C)C)[C@@H](O)CC(=O)OC(C)(C)C | -0.29
4 | COCCCNC(=O)[C@]1(CCC(=O)OC(C)(C)C)N=C(c2ccc(OCCCO)cc2)O[C@@H]1c1ccccc1N=[N+]=[N-] | 0.134
5 | C[C@@H]1C=CCC(=O)OC[C@H](C)C(=O)N[C@@H](C)C(=O)OC1 | 0.0886
6 | COC(=O)[C@@]1(Cc2ccc(F)cc2)[C@H]2c3cc(C(=O)N(C)C)n(Cc4ccc(OC)c(OC)c4)c3C[C@H]2CN1C(=O)c1ccccc1 | 0.365
7 | CCCCCN1CC=CC23O[C@@H]4C=CCOC(=O)[C@@H]4[C@H]2C(=O)N(CCCCCCO)[C@@H]3C1=O (stereo not given in full) | -0.254
8 | COc1ccc(O[C@H]2C=C[C@@H](c3ccccc3)O[C@@H]2COC(=O)CCC(C)=NO[C@H](C)c2cn([C@@H]3COC[C@H]3O)nn2)cc1 | -0.148
9 | C#C[C@@H]1Oc2ccccc2S(=O)(=O)N2CCC[C@H]12 | 0.056
10 | CC(C)(C)OC(=O)CC[C@]1(C(N)=O)COC(c2ccc(OCCCO)cc2)=N1 | 0.34
11 | COc1ccc(O[C@H]2C=C[C@@H](c3ccccc3)O[C@@H]2COC(=O)CCC(C)=NOC[C@@H](C)[C@H](OCc2ccccc2)C(C)C)cc1 | -0.219
12 | Cc1ccc(F)cc1S(=O)(=O)N[C@@H]1CCN(Cc2ccc(CC(C)C)cc2)C1 | -0.17
13 | CCc1cc2c(nc1CC)CCN(CCC(C)=NOC(C)CN1CCCc3nc(C)c(C)cc31)C2 (stereo not given) | 0.391
14 | Cc1ccc(S(=O)(=O)N[C@@H]2COC(=O)[C@H](C)COC(=O)CC=C[C@H]2C)cc1 | -0.215
15 | O=C1C[C@@H](O)[C@@H](O)[C@@H]2[C@@H]3C(=O)N(Cc4ccc5c(c4)OCO5)C(=O)[C@@H]3CC[C@@H]12 | 0.0414
16 | CN1C(=O)[C@@]2(CCC(=O)OC(C)(C)C)N=C(c3ccc(OCCCO)cc3)O[C@H]2c2ccccc21 | -0.168
17 | COCCOC(=O)N1C(=O)[C@@]2(c3cc(C#CC4(O)CCCCCC4)ccc31)[C@H](C(=O)N1CCN(c3ncccn3)CC1)[C@H]1C(=O)O[C@H](c3ccccc3)[C@H](c3ccccc3)N1[C@@H]2c1ccc(OCCO)cc1 | 0.0779
18 | CCOC(=O)[C@H](CC(C)C)NC(=O)CCC1CC(OC(=O)NCc2cccc3ccccc23)CC2(CCCC(COC(=O)NCCc3ccccc3OC)O2)O1 (stereo not given in full) | -0.0304

Row | SMILES | composite z-score
19 | COC(=O)[C@H](C)NC(=O)CCC1CC(OC(=O)NCc2cccc3ccccc23)CC2(CCCC(COC(=O)NCCc3ccc(Cl)cc3)O2)O1 (stereo not given in full) | -0.0967
20 | O[C@@H](Cc1ccccc1)[C@H]1C2C=CCCC(c3ccccc3)=C2CN1Cc1cccc(Cl)c1 (stereo not given in full) | -0.0549
21 | O=C1[C@H]2[C@H]3[C@H](O)[C@H](O)CC(=NO[C@@H]4O[C@H](CO)[C@@H](O)[C@H](O)[C@H]4O)[C@@H]3CC[C@H]2C(=O)N1Cc1ccccc1 | 0.0673
22 | COCCOC(=O)N1C(=O)[C@@]2(c3cc(C#CCNC(N)=O)ccc31)[C@H](c1ccccc1OCCO)N1[C@H](c3ccccc3)[C@H](c3ccccc3)OC(=O)[C@H]1[C@@H]2C(=O)N1CCN(c2ncccn2)CC1 | -0.0271
23 | O=C1[C@H]2[C@H]3[C@H](O)[C@H](O)CC(=NO[C@@H]4O[C@H](CO)[C@@H](O)[C@H](O)[C@H]4O)[C@H]3CC[C@H]2C(=O)N1Cc1ccccc1 | -0.0565
24 | CC(C)(C)N1C(=O)[C@H]2[C@H]3[C@H](O)[C@H](O)CC(=NO[C@@H]4O[C@H](CO)[C@@H](O)[C@H](O)[C@H]4O)[C@@H]3CC[C@H]2C1=O | -0.0229
25 | O=C1[C@H]2[C@H]3[C@H](O)[C@H](O)CC(=NO[C@@H]4O[C@H](CO)[C@@H](O)[C@H](O)[C@H]4O)[C@H]3CC[C@H]2C(=O)N1C1CCCCC1 | -0.12
26 | CC[C@@H](c1ccccc1)n1c(=O)n2n(c1=O)[C@H]1[C@H](O)[C@@H]3O[C@@H]3C(=NOCC(C)C)[C@H]1CC2 | -0.0967
27 | CCCC[C@@H](O)C1=C(C)C[C@H]2C(=O)N(Cc3ccccc3)C(=O)[C@H]2[C@H]1CO | -0.159
28 | CC(C)=C1C(=O)C(c2ccccc2)=C2CN3C(=O)N(CCc4ccccc4)C(=O)[C@]3(Cc3ccc(F)cc3)[C@H]21 | 0.119
29 | N#Cc1ccc(NN2C(C(O)c3cc(C(F)(F)F)cc(C(F)(F)F)c3)C=CC3C(=O)N(c4ccccc4)C(=O)C32)cc1 (stereo not given) | 0.0731
30 | [N-]=[N+]=NCc1ccccc1[C@@H]1OC(c2ccc(OCCCO)cc2)=N[C@]1(Cc1ccccc1)C(=O)N1CCOCC1 | 0.256
31 | CC(CCN1CCCCc2nc(C)c(C)cc21)=NOC(C)CN1CCCCc2nc(C)c(C)cc21 (stereo not given) | 0.272
32 | O=C(NN=C1C[C@@H](O)[C@@H](O)[C@@H]2[C@@H]3C(=O)N(c4cccc(Oc5ccccc5)c4)C(=O)[C@@H]3CC[C@H]12)OCc1ccccc1 | -0.152
33 | CCOC(=O)CCN1C(=O)[C@H]2[C@H]3[C@H](O)[C@H](O)CC(=O)[C@H]3CC[C@H]2C1=O | -0.0381
34 | O=C1O[C@@H](c2ccccc2)[C@@H](c2ccccc2)N2[C@@H](c3ccc(OCCO)cc3)[C@]3(C(=O)Nc4ccc(C#CCCO)cc43)[C@@H](C(=O)N3CCCCCCC3)[C@H]12 | 0.249
35 | c1ccc(C2NCCc3c2[nH]c2ccccc32)cc1 (stereo not given) | 0.122
